The campaign covered roughly 290,000 compounds. About 3,000 (1%) were called active. The full list was thinned out, with actives kept by preference. Values without a mark were called inactive. No stated cut-off is given here; in the data, active means inhibition mostly above about 36% (no sharp cut-off); inactive means mostly below about 34%.

A short description of this assay: NOD1 signaling inhibitors, primary screen, cell-based, luminescence, uHTS (AID 1578).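 Further: HEK-293T reporter cells stimulated with the NOD1 agonist gamma-tri-DAP.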 The following applies: NOD1-driven NF-kB luciferase reporter cells, at 4 µM, hits give high values.
As to `O=C(Sc1nnc(-c2ccccc2)o1)N1c2ccccc2Sc2ccccc21`, the inhibition is -37.4%.

`CN(C(=O)Nc1ccccc1)C1CCCc2ccccc21` (stereo not drawn): the inhibition was -3.4%.

Consider `Cc1cc(NC(=O)OC2CCCCC2)ccc1[N+](=O)[O-]`, for which the inhibition is -54.1%.

On to `O=C(c1cccc2c1-c1ccccc1/C2=N/O)N1CCCCC1`, for which the inhibition is 66.9% (active).

On to `Cc1c(Cl)cccc1NC(=O)NNC(=O)CCc1ccccc1`, for which the inhibition was 28%.

Regarding `Cc1nn(Cc2ccccc2)c(C)c1NC(=O)c1cc2nc(-c3ccco3)cc(C(F)(F)F)n2n1`, the inhibition was -2%.

Consider `C/C(N)=C(/C#N)C(=O)COC(=O)CC12CC3CC(CC(C3)C1)C2`, for which the inhibition was 14.9%.

For the molecule `Cc1ccc(S(=O)(=O)N2CCCCC2C(=O)N(C)c2ccccc2)cc1` (stereo not drawn), the inhibition is -15.4%.

With `O=C(C1COc2ccccc2O1)N1CCc2ccccc2C1` (stereo not drawn), the inhibition is 45.7% (active).

In the case of `CC(=O)c1ccc(N2CCN(S(=O)(=O)c3ccc4c5c3CC(=O)N5CC(C)S4)CC2)cc1` (stereo not drawn), the inhibition is -20.1%.

As to `N#Cc1cc2ccccc2nc1SCC(=O)NC1CC1`, the inhibition was -32.4%.

As for `COc1ccc(C(=O)/C=C/C(=O)N(CC(=O)NC2CCCCC2)Cc2ccccc2)c(O)c1`, the inhibition was 26%.

As for `Nc1cc(=O)[nH]c(SCc2ccccc2Cl)n1`, the inhibition is -3.2%.

With `C=CCNC(=S)NC(=O)c1ccc(C)c(Br)c1`, the inhibition was -4.3%.

For `COc1ccc(CC(=O)NC(C)c2nnc(SCCOc3ccc(OC)cc3)n2C)cc1` (stereo not drawn), the inhibition was -0.8%.

Take `COc1ccc(/C=C2/Sc3ccc(C(=O)NCCCN4CCOCC4)cc3NC2=O)cc1OC`: the inhibition is 29.5%.

For `N#Cc1c(Cl)nsc1NC(=O)c1ccccc1`, the inhibition was 89.1% (active).

In the case of `CC1CCc2nc(NC(=O)c3ccco3)sc2C1` (stereo not drawn), the inhibition was 42.5% (active).

In the case of `Cc1[nH]n(-c2ccc(Br)cc2)c(=O)c1/C=N/NC(=O)c1ccccc1`, the inhibition was 69%.

For the molecule `NC(=S)N/N=C/c1ccc(C(F)(F)F)cc1`, the inhibition was -16%.

On to `Cc1ccc(CNc2nc(N)c([N+](=O)[O-])c(NCc3ccccc3)n2)cc1`, for which the inhibition is 0.5%.

For the molecule `CCOC(=O)c1nc2sc(C)c(C)c2c(=O)[nH]1`, the inhibition is 4.3%.

For the molecule `Cc1csc(CN(C)C(=O)CC2C(=O)NCCN2Cc2ccc(F)cc2Cl)n1` (stereo not drawn), the inhibition was -11.4%.

As to `COc1ccc(S(=O)(=O)N(C)c2ccc(C(=O)NC3CCCC3)cc2)cc1`, the inhibition was -11.8%.

`COc1ccc(N2CCN(C(c3ccccc3OC)c3nnnn3C3CCCC3)CC2)cc1` (stereo not drawn): the inhibition was -19.3%.

For `CCC(=O)Nc1nc2ccccc2n1CCN(CC)CC`, the inhibition was -9.6%.

For `CC(=O)Nc1ccc(Br)c2ccccc12`, the inhibition is -4.6%.

With `Cc1oc(-c2ccccc2)cc1C(=O)NC(Cc1c[nH]c2ccccc12)C(=O)O` (stereo not drawn), the inhibition is -35.2%.

On to `CCc1ccc(CNc2ccc3c(c2)ncn3CC)cc1`, for which the inhibition was -16.7%.

As to `Cc1ccccc1S(=O)(=O)Cc1ccc(C(=O)NCCCN2CCN(C)CC2)o1`, the inhibition is -8.5%.

For `Cc1ccc(N/C(=C\C(=O)c2ccccc2)C(=O)O)cc1`, the inhibition is -33.5%.

For `N#C/C(=C\c1ccc([N+](=O)[O-])cc1)c1ccccn1`, the inhibition was -27.2%.

Take `Cc1cc(S(=O)(=O)Nc2ccc(C(=O)NCC(C)(C)N3CCOCC3)cc2)ccc1F`: the inhibition is -4.6%.

`COc1ccc(C2NC(=O)NC3=C2C(=O)CCC3)cc1` (stereo not drawn): the inhibition was -30.7%.

Consider `Cc1cc(C)c2c(N)c(C(=O)c3ccc(Cl)cc3)sc2n1`, for which the inhibition was 6.3%.

In the case of `Cc1coc2cc3oc(=O)c4c(c3cc12)CCCC4`, the inhibition was -30.5%.

Take `N#Cc1nc(Cc2ccccc2)oc1NCc1ccccc1`: the inhibition is -5.9%.

As for `Cc1ccc(S(=O)(=O)NC(C)(C)CSc2nnc(Nc3ccccc3)s2)cc1`, the inhibition was 64.7% (active).

As for `CCC1CCCCN1C(=O)CCCc1ccccc1` (stereo not drawn), the inhibition is -21%.

With `CC(CNC(=O)COc1ccccc1)OC(=O)Nc1cccc(Cl)c1` (stereo not drawn), the inhibition is 16.6%.

Take `Cc1c(/C=N/NC(=O)c2cccnc2)c2ccccc2n1Cc1ccccc1`: the inhibition is 38.8% (active).

Regarding `Cc1csc(=S)n1-c1ccccc1`, the inhibition was 5.1%.

In the case of `CNc1ccc(/C=C(\C#N)c2ccccn2)cc1[N+](=O)[O-]`, the inhibition is -34.3%.

On to `O=C1COc2ccc(S(=O)(=O)NCc3ccccc3)cc2N1`, for which the inhibition was -13.7%.

`COc1cc(SC)ccc1C(=O)OC1CCOC1=O` (stereo not drawn): the inhibition is 7.7%.

For `Cc1ccc(N2C(=O)/C(=C/c3cccnc3)SC2=S)cc1`, the inhibition was 56.2%.

`CCN(CC)C(=S)SC1=CCS(=O)(=O)C1`: the inhibition is -17.5%.

Consider `Cn1c2c(c(=O)n(C)c1=O)C(CC(=O)Nc1ccccc1)C(=O)N2` (stereo not drawn), for which the inhibition was -23.5%.

As to `COc1ccc(OC)c(NS(=O)(=O)c2ccc(-c3coc(C)n3)cc2)c1`, the inhibition was 29.1%.

As to `Nc1nnc(/C=C/c2ccccc2)s1`, the inhibition is -41.9%.

On to `N#CC1(c2ccccc2)CCCN1C(=O)c1ccco1` (stereo not drawn), for which the inhibition is 7.3%.

For the molecule `O=C(NNC(=O)C12CC3CC(CC(C3)C1)C2)c1cnccn1`, the inhibition is -14.6%.

As for `Cc1cccc(CSc2ncnc3nc[nH]c23)c1`, the inhibition was -13.3%.

Take `Cc1cc(Sc2nnc(/N=C/N(C)C)s2)c2ccccc2n1`: the inhibition was 46.4% (active).

For the molecule `CC1CCN(S(=O)(=O)c2ccc3c(c2)NC(=O)CS3)CC1`, the inhibition was -43.2%.

In the case of `O=C(NNc1ccnc2cc(Cl)ccc12)C1CCCCC1`, the inhibition was 47.5% (active).

As to `COc1cccc(CNc2ncn[nH]2)c1OCc1ccc(F)cc1`, the inhibition was -21.2%.

In the case of `CCC(=O)N1CCN(c2nc(C)nc3sc(C)c(C)c23)CC1`, the inhibition was 9.5%.

On to `Cc1[nH]n2c(=O)cc(C(C)(C)C)nc2c1-c1ccccc1`, for which the inhibition was 85.3% (active).

With `O=C(NCC(O)c1ccc([N+](=O)[O-])cc1)Nc1ccccc1` (stereo not drawn), the inhibition is -4.6%.

Regarding `COc1ccc(CC(=O)OCN2C(=O)c3ccccc3C2=O)cc1`, the inhibition is 0.1%.

As to `O=C(/C=C/c1cccc(OCc2ccccc2)c1)c1cccnc1`, the inhibition is 36.4%.

In the case of `Cc1ccc(-n2c(-c3ccccc3)c[n+]3c2CCC3)cc1`, the inhibition was 9.5%.

Turning to `NC(=O)CSc1nnc(CNc2cccc(Cl)c2)n1CCc1ccccc1`, the inhibition is -6.6%.

Regarding `O=c1[nH]c2ccc(NC(=S)NC3CCCCC3)cc2[nH]1`, the inhibition was 0.4%.

Consider `COc1cc(Cl)cc(/C=C/c2ccc3cccc(O)c3n2)c1OC`, for which the inhibition was 8.1%.

As to `Cc1ccc(N(C(=O)Cn2nnc(-c3ccc(C)o3)n2)C(C(=O)NC2CCCC2)c2ccncc2)cc1` (stereo not drawn), the inhibition was -8.9%.

For `CCc1nccn1S(=O)(=O)c1cc(OC)c(Cl)cc1OC`, the inhibition was -4.5%.

On to `O=C(CCC(=O)N1CCSc2ccccc21)NCc1cccc(Br)c1`, for which the inhibition was -27.1%.

On to `C/C=C(\CS(=O)(=O)c1ccccc1)S(=O)(=O)c1ccccc1`, for which the inhibition is 60.5%.

On to `O=C(CCC(=O)OCC(=O)c1ccc(Br)cc1)NC1CCCCC1`, for which the inhibition was -4.2%.

Regarding `Cc1cc(C)nc(N(C#N)Cc2ccccc2C)n1`, the inhibition was -6.3%.

Regarding `COc1ccc(NC(=O)CN(C)C(=O)c2ccc(-c3cccc(C(F)(F)F)c3)o2)cc1`, the inhibition is -14.7%.

Turning to `O=C1N/C(=N/O)S/C1=C/c1cccc([N+](=O)[O-])c1`, the inhibition was -24.9%.

As for `CCOC(=O)c1c(-c2ccc(C)o2)csc1NC(=S)NC(=O)N(C)C`, the inhibition was 97.4% (active).

For the molecule `O=C(O)c1cccc(COc2ccc3c(c2)CCC3)c1`, the inhibition was 92.4% (active).

In the case of `Cc1nnc(Nc2ccc(Cl)cc2)n(N)c1=O`, the inhibition is -7%.

Turning to `Nc1nn(-c2ccccc2)c(N)c1N=Nc1ccc2c(c1)OCO2`, the inhibition is -68.3%.

As to `Cc1[nH]nc2c1C(c1ccc3c(c1)OCO3)C(C#N)=C(N)O2` (stereo not drawn), the inhibition was -33.1%.

`Cc1ccc(NC(=O)C2CCN(S(=O)(=O)c3ccc4c(c3)NC(=O)C(C)S4)CC2)cc1C` (stereo not drawn): the inhibition was 6.5%.

As for `CC(C)(C)c1ccc(NC(=O)COc2ccc(-n3ccnc3)cc2)cc1`, the inhibition is 74.6% (active).

For `Cc1ccc(Cn2c(S(=O)(=O)O)nc3ccccc32)cc1`, the inhibition is -25.7%.

`O=C(O)c1cccc(NC(=S)N/N=C/c2ccccn2)c1`: the inhibition was 68.3% (active).

As for `COc1cc(OC)c(OC)cc1/C=C1/Cc2ccccc2C1=O`, the inhibition is -5%.

Regarding `CC(O)CNc1ncnc2cc(-c3ccc(F)cc3)sc12` (stereo not drawn), the inhibition is -11.1%.

For `COc1ccc(C(=O)O/N=C(\N)c2ccccn2)cc1`, the inhibition was 84.1% (active).

For the molecule `COc1cc2cc(CN(Cc3cccnc3)C(=O)Nc3ccccc3F)c(=O)[nH]c2cc1OC`, the inhibition was -29.7%.

As for `O=C(CSc1cccc2cccnc12)OCC(=O)c1ccc(Br)cc1`, the inhibition is 3.3%.

In the case of `CC1Cc2c([nH]c3ccccc23)C(=O)N1` (stereo not drawn), the inhibition was 26.8%.

With `COc1ccccc1NC(=O)Cn1cnc2c(nc3n2CCCCC3)c1=O`, the inhibition is -24.1%.

Turning to `CCOC(=O)CCCCCN(Cc1ccccc1)S(=O)(=O)c1ccc([N+](=O)[O-])cc1`, the inhibition is -22.1%.

Consider `C=CCn1cnc2c(nnn2-c2ccc(C)c(C)c2)c1=O`, for which the inhibition is -34.3%.

With `Cc1cccc(C)c1NC(=O)C(C)N1CCCC1` (stereo not drawn), the inhibition is 5.2%.

The values are drawn from PubChem BioAssay AID1578 (Sanford-Burnham Center for Chemical Genomics, 2009).
